Results reported in the supplement of paper PMC6555819.

Key:
Test in all cases: PBM binding z-score (relative to random genomic background probes); higher = stronger binding; sequences stand for … in GC…GCGATTGACAGCGTAGAATGAAGG
[1] = tested on: LXRa:RXRa (NR concentration 270 nM, RXRa partner concentration 90 nM)
Procedure, shortened: (§1)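 Binding z-scores take random background probes as their reference. They come from custom Agilent 4×180K protein-binding microarrays incubated 1 h with ligand-free nuclear receptor dimers, with antibodies against each partner (one per run) detecting binding. Scanned fluorescence was regression-normalized.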

[2] = tested on: LXRa homodimer (NR concentration 270 nM)
Procedure, shortened: as §1

[3] = tested on: LXRb homodimer (NR concentration 270 nM)
Procedure, shortened: as §1

[4] = tested on: PPARa:RXRa (NR concentration 270 nM, RXRa partner concentration 90 nM)
Procedure, shortened: as §1

[5] = tested on: PPARg:RXRa (NR concentration 180 nM, RXRa partner concentration 90 nM)
Procedure, shortened: as §1

[6] = tested on: PPARg:RXRa 270nM:90nM, anti-RXR (NR concentration 270 nM, RXRa partner concentration 90 nM)
Procedure, shortened: as §1

[7] = tested on: PPARg:RXRa 30nM:10nM, anti-RXR (NR concentration 30 nM, RXRa partner concentration 10 nM)
Procedure, shortened: as §1

[8] = tested on: PPARg:RXRa 90nM:30nM, anti-RXR (NR concentration 90 nM, RXRa partner concentration 30 nM)
Procedure, shortened: as §1

[9] = tested on: PPARg:RXRa DBDmut IVT, anti-RXR (DBD mutation: RXRa K156A/R161A, NR concentration 270 nM, RXRa partner concentration 90 nM)
Procedure, shortened: as §1

[10] = tested on: FXR:RXRa (NR concentration 270 nM, RXRa partner concentration 90 nM)
Procedure, shortened: as §1

Sequence	PBM binding z-score [1]	PBM binding z-score [2]	PBM binding z-score [3]	PBM binding z-score [4]	PBM binding z-score [5]	PBM binding z-score [6]	PBM binding z-score [7]	PBM binding z-score [8]	PBM binding z-score [9]	PBM binding z-score [10]
CGAACTACGTCATCCAGGACAGTGAATACATTGA	-0.0453	0.121	-0.033	-0.0578	0.703	-0.106	0.193	-0.145	0.257	–
CCGAGAAGGTTACGAGGGGGCATTCAGTGCGAAT	–	1.76	–	4.3	1.9	2.99	0.996	1.72	1.32	4.03
CAAACCAGGTCACAGAGGTCAAAGTCCGTGCGTA	6.8	7.74	2.6	6.49	8.73	7.69	5.28	7.12	6.56	–
CGTCAAAGTTCAACTAAGGTTACGTAAAGCACGC	–	6.3	2.31	–	5.53	5.55	2.42	4.33	0.789	7.19
TAGCCTAGGTTATGGGCCAGTATACCACGCGAAC	–	-0.332	-0.441	–	0.643	0.89	-0.0157	0.388	0.121	-0.238
GCTGCTAGGTCAACTGATGGCCAGCTAAAGCTCG	2.54	-0.17	-0.174	3.6	2.45	3.01	0.617	2.13	4.28	–
TCTAGTCGGTCAAAGGTCACACACTCGAAATGCG	–	5.28	2.21	–	–	10.2	11.1	11.4	5.17	6.97
CAAACTAGGTCACAAAAGGTCAAAGTCGAATGAC	–	7.78	3.46	–	10.1	8.38	6.97	8.43	8.13	7.02
AAAACAGGGTCATCGTAGGCCAGAGTACGCACAG	6.26	0.569	1.32	6.26	7.65	6.86	4.1	5.89	4.38	–
CCGAGTAGGTTACGAGGGGTCATTCAGTGCGAAT	–	6.16	–	–	4.13	4.4	1.73	3.54	4.41	4.94
TGTCAATGTTCAAAGGTAACGTAAGTATCCACAC	–	-0.216	0.283	–	2.34	3.47	1.61	3.32	-0.214	0.202
CCTAGTTGGTCAAGGTCACACCCGCTATAGGTAC	–	2.19	1.02	–	2.92	3.27	1.13	2.4	2.17	3.45
AGTCAAAGTTCAGGACGACGTAACGTAAAGCACG	–	0.954	-0.163	–	4.42	4.5	1.87	4	-0.52	3.58
TAGCCGAGGTCATTCAGGGGCCAGTATAGAAAGC	6.28	2.47	2.89	6.23	6.14	5.81	2.43	4.55	1.75	–
TAGCCTAGGTCATGGGCCAGTGTACCACGCGAAC	–	0.0441	-0.0634	–	4.13	3.87	1.39	2.66	1.74	4.82
CGCACTAGGTCATCCAGGACAGTGAATACATTGA	2.83	0.736	0.107	4.49	7.36	6.27	3.65	5.62	7.71	–
CGAACTAGGTCATCCAGGACCGTGAATACATTGA	2.19	0.428	-0.349	4.4	7.13	6.1	3.53	5.78	8.24	–
ACTCGGTGGACAAAGGTCAGAGCTACGCCAGTGA	3.52	0.715	-0.512	4.25	6.18	6.42	5.2	6.63	0.195	–
GCTAGTTGGTCAGTAAAATGTCACACACCGGTCG	0.173	-0.0317	-0.257	-0.0403	0.556	-0.103	-0.158	0.223	0.762	–
CCTAGCAGGCCAATCTAGGTCACTCAAGGCTTGA	–	0.192	-0.859	–	2.1	2.47	0.115	1.49	5.08	1.46
CGAACGAGGTCATCCAGGACAGTGAATACATTGA	6.03	1.53	1.78	6.37	7.79	7.07	3.9	6.1	5.37	–
CCGAGGAGGTTACGAGGGGGCATTCAGTGCGAAT	–	1.63	–	–	2.38	3.52	0.838	2.45	1.54	4.41
CCGAGTAGGTTACTAGGGGGCATTCAGTGCGAAT	–	6.06	–	–	2.37	3.48	1.14	2.93	4.55	2.3
TCTATTAGTTGATTAGGGCAACCGAAACAGCGGA	0.552	0.193	0.613	1.05	0.303	2.14	3.65	2.63	2.02	–
GGAACGAGGTCAAGTTGATAGCAGAGTTTGATGG	6.21	2.03	2.13	6.38	7.7	6.96	4.31	6.52	6.19	–
GCTGCTAGTTCAACTGATGGTCAGCTAAAGCTCG	–	-0.53	-0.641	–	-0.618	-0.212	-0.685	-0.415	-0.111	-0.0566
CAAACTAGGTCACCGAAAGGTCAAAGTCCGCATG	–	7.45	2.39	–	–	8.22	6.51	8.62	8.72	7.31
CAAACTAGGTCACGAGAGGTCAAAGTCGAATGAC	8.28	8.5	2.4	6.78	10.7	8.59	6.83	8.87	8.71	–
